The nature of test [1]: NCI Yeast Anticancer Drug Screen. Data for the rad50 strain (AID 155).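 Note: 0% = growth of vehicle-only cultures of the same strain.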 To be noted: S. cerevisiae rad50 strain growth inhibition, active compounds read high. Put shortly:
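Inhibition values express reduced yeast growth in compound-treated cultures relative to vehicle-treated controls.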

Test [2] is described as follows: NCI Yeast Anticancer Drug Screen. Data for the mec2-1 strain (AID 157). Particulars: S. cerevisiae mec2-1 strain, active compounds read high. The procedure, abridged: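 Test agents were screened against the mec2-1 yeast strain, with defined DNA repair or cell cycle alteration. Growth was scored as inhibition against vehicle-only controls.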
Test [3] in a line: NCI Yeast Anticancer Drug Screen. Data for the sgs1 mgt1 strain (AID 161).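 Note: 0% = growth of cultures given vehicle only.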 Particulars: S. cerevisiae sgs1 mgt1 strain, active compounds read high. Put shortly:
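Read-out: growth inhibition vs vehicle controls. Cells: mutant yeast strain deficient in DNA damage repair.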

A short description of test [4]: NCI Yeast Anticancer Drug Screen. Data for the cln2 rad14 strain (AID 165).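 Note: 0% = growth equal to vehicle treated cultures.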 Particulars: S. cerevisiae cln2 rad14 strain, active compounds read high. Put shortly:
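Growth of compound-exposed yeast (cln2 rad14 genotype) measured and expressed as inhibition relative to vehicle.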

Test [5] in a line: NCI Yeast Anticancer Drug Screen. Data for the bub3 strain (AID 167). Particulars: S. cerevisiae bub3 mutant strain, active compounds read high. Put shortly:
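Steps: expose the mutant yeast strain to compound; grow alongside vehicle-treated cultures; measure growth; express inhibition against the vehicle cultures.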

A short description of test [6]: NCI Yeast Anticancer Drug Screen. Data for the mlh1 rad18 strain (AID 175). To be noted: S. cerevisiae mlh1 rad18 strain growth inhibition, active compounds read high. Put shortly: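 In this whole-cell yeast screen, a strain with altered DNA damage repair is challenged with compound, and its growth is measured against matched vehicle-treated controls.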
[7] abbreviates: at 5.0 µM (retest, dose inferred, filed as 0.5).
[8] abbreviates: at 50.0 µM (retest, dose inferred, filed as 5.0).

Each structure is given as a SMILES string. Compounds without any hit were thinned out: in the full panel of roughly 79,000, 15% have a hit. Values without a mark were called inactive. The source made the active and inactive calls. Cut-off read from the data, not from the text of the source: active = growth inhibition above about 70%; inactive = the rest.

With `N#CC1C(=O)NC(=O)CC1c1ccccc1` (stereo unspecified), the growth inhibition is 10% in test [1] (setting [7]); 99% (active) in test [1] (setting [8]); 99.2% (active) in test [1] (at 50.0 µM); -10% in test [2] (setting [7]); 99% (active) in test [2] (setting [8]); 99.2% (active) in test [2] (at 50.0 µM). Also, the growth inhibition in test [3] (setting [7]) was 10%; in test [3] (setting [8]) it was 99% (active); in test [3] (at 50.0 µM), 99% (active); in test [4] (setting [7]), 10%; in test [4] (setting [8]), 99% (active); in test [4] (at 50.0 µM), 99.3% (active). In addition, the growth inhibition in test [5] (setting [7]) is 0%; in test [5] (setting [8]), 99% (active); in test [5] (at 50.0 µM), 99.3% (active); in test [6] (setting [7]), 13%; in test [6] (setting [8]), 99% (active); in test [6] (at 50.0 µM) it was 99.2% (active).

In the case of `CCc1cccc(C)c1NC(=O)C(=O)C(C#N)c1ccc(C)cc1` (stereo unspecified), the growth inhibition in test [1] (setting [7]) was -3%; in test [1] (setting [8]), 27%; in test [1] (at 50.0 µM), 28.5%; in test [2] (setting [7]) it was 0%; in test [2] (setting [8]), 5%; in test [2] (at 50.0 µM), 13.2%. The growth inhibition was -25% in test [3] (setting [7]); -1% in test [3] (setting [8]); 17.9% in test [3] (at 50.0 µM); 8% in test [4] (setting [7]); 18% in test [4] (setting [8]); 13.7% in test [4] (at 50.0 µM). Besides, the growth inhibition in test [5] (setting [7]) was -4%; in test [5] (setting [8]) it was 39%; in test [5] (at 50.0 µM), 16.1%; in test [6] (setting [7]), 13%; in test [6] (setting [8]), 24%; in test [6] (at 50.0 µM), 23.9%.

On to `O=C(O)c1ccc2cc3ccccc3cc2c1`, for which the growth inhibition in test [1] (setting [7]) is -16%; in test [1] (setting [8]), 65%; in test [1] (at 50.0 µM) it was 75.9% (active); in test [2] (setting [7]), 5%; in test [2] (setting [8]), 48%; in test [2] (at 50.0 µM) it was 47.4%. Moreover, the growth inhibition in test [3] (setting [7]) is -10%; in test [3] (setting [8]), 50%; in test [3] (at 50.0 µM), 63%; in test [4] (setting [7]), -49%; in test [4] (setting [8]) it was 42%; in test [4] (at 50.0 µM), 61.9%. Besides, the growth inhibition in test [5] (setting [7]) was -29%; in test [5] (setting [8]), 30%; in test [5] (at 50.0 µM) it was 62.4%; in test [6] (setting [7]), -24%; in test [6] (setting [8]), 58%; in test [6] (at 50.0 µM) it was 54.1%.

Turning to `Oc1ccc(N(Cc2ccccc2)Cc2ccccc2)cc1`, the growth inhibition in test [1] (setting [7]) was 4%; in test [1] (setting [8]), 47%; in test [1] (at 50.0 µM) it was 98.2% (active); in test [2] (setting [7]) it was 4%; in test [2] (setting [8]), 58%; in test [2] (at 50.0 µM) it was 97.9% (active). Also, the growth inhibition is 6% in test [3] (setting [7]); 40% in test [3] (setting [8]); 98.4% (active) in test [3] (at 50.0 µM); 0% in test [4] (setting [7]); 93% (active) in test [4] (setting [8]); 97.7% (active) in test [4] (at 50.0 µM). Moreover, the growth inhibition is 7% in test [5] (setting [7]); 89% (active) in test [5] (setting [8]); 97.6% (active) in test [5] (at 50.0 µM); 6% in test [6] (setting [7]); 69% in test [6] (setting [8]); 97.3% (active) in test [6] (at 50.0 µM).

For the compound `O=C(O)/C=C/CCC1SCC2NC(=O)NC21` (stereo unspecified), the growth inhibition in test [1] (setting [7]) was 96% (active); in test [1] (setting [8]), 96% (active); in test [1] (at 50.0 µM), 80.3% (active); in test [2] (setting [7]), 98% (active); in test [2] (setting [8]), 97% (active); in test [2] (at 50.0 µM), 84.2% (active). Further, the growth inhibition in test [3] (setting [7]) was 96% (active); in test [3] (setting [8]) it was 96% (active); in test [3] (at 50.0 µM), 88.3% (active); in test [4] (setting [7]), 94% (active); in test [4] (setting [8]) it was 95% (active); in test [4] (at 50.0 µM), 84% (active). In addition, the growth inhibition in test [5] (setting [7]) was 97% (active); in test [5] (setting [8]) it was 97% (active); in test [5] (at 50.0 µM), 87.5% (active); in test [6] (setting [7]), 96% (active); in test [6] (setting [8]), 96% (active); in test [6] (at 50.0 µM), 83% (active).

`S=C(N/N=C/c1ccccn1)N1CCCCC1`: the growth inhibition in test [1] (setting [7]) is 99% (active); in test [1] (setting [8]), 98% (active); in test [1] (at 50.0 µM), 89.3% (active); in test [2] (setting [7]), 97% (active); in test [2] (setting [8]) it was 99% (active); in test [2] (at 50.0 µM) it was 92.4% (active). In addition, the growth inhibition in test [3] (setting [7]) was 98% (active); in test [3] (setting [8]), 97% (active); in test [3] (at 50.0 µM), 91.8% (active); in test [4] (setting [7]), 96% (active); in test [4] (setting [8]) it was 99% (active); in test [4] (at 50.0 µM), 93% (active). Also, the growth inhibition in test [5] (setting [7]) is 98% (active); in test [5] (setting [8]), 100% (active); in test [5] (at 50.0 µM) it was 92% (active); in test [6] (setting [7]), 98% (active); in test [6] (setting [8]), 99% (active); in test [6] (at 50.0 µM), 89.5% (active).

Take `CCNC(=O)COc1ccc(Cl)cc1Cl`: the growth inhibition is -2% in test [1] (setting [7]); 10% in test [1] (setting [8]); -17.6% in test [1] (at 50.0 µM); -10% in test [2] (setting [7]); 2% in test [2] (setting [8]); -19.4% in test [2] (at 50.0 µM). Also, the growth inhibition was 0% in test [3] (setting [7]); -6% in test [3] (setting [8]); -15.4% in test [3] (at 50.0 µM); 7% in test [4] (setting [7]); 13% in test [4] (setting [8]); 38.8% in test [4] (at 50.0 µM). Also, the growth inhibition was -5% in test [5] (setting [7]); -3% in test [5] (setting [8]); -29.4% in test [5] (at 50.0 µM); 8% in test [6] (setting [7]); 2% in test [6] (setting [8]); -27.4% in test [6] (at 50.0 µM).

Values taken from PubChem BioAssay (NCI).
